These results are taken from PubChem BioAssay (Tox21).

Experiment [1] in a line: qHTS assay to identify small molecule agonists of the estrogen receptor alpha (ER-alpha) signaling pathway in the presence of an antagonist - cell viability counter screen (AID 1259386).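 Further: cells exposed to compounds for 22 h at 37 °C before the viability read; nearly all actives have a fitted effect of over 30% in size.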 Further: potency means the concentration at half of the fitted maximal effect. The method, boiled down:
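Steps: 5-day stripped-FBS culture; seed and incubate 24hr; add ICI-182,780 (10.0nM final); pin 15-point compound titration; incubate 22hr at 37C; add CellTiter-Fluor at 21hr; read fluorescence.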
In general terms: qHTS replaces the single test concentration by a dilution series.

Experiment [2] addresses Progesterone receptor (Homo sapiens) (UniProt P06401). The experiment is described as follows: qHTS assay to identify small molecule agonists of the progesterone receptor (PR) signaling pathway (AID 1346784; calls by dose curve; further: nearly all actives have a fitted effect of over 30% in size). The method, boiled down: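 Seed PR-UAS-bla HEK 293T cells (2% charcoal-stripped FBS), incubate 6 hr at 37C; add compounds in DMSO, 16 hr at 37C; add LiveBLAzer B/G substrate, 2 hr RT; read fluorescence intensity.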

Experiment [3] shares this target. The experiment is described as follows: qHTS assay to identify small molecule antagonists of the progesterone receptor (PR) signaling pathway (AID 1346795; active means well fitted inhibition curve with a large enough effect in the signal ratio in the repeat runs, not every such curve was filed as active; the % refers to the signal ratio; further: potency means the concentration at half of the fitted maximal effect). The method in brief:
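Screening used a GripTite HEK293T line with PR-responsive UAS-beta-lactamase. Cells were challenged with compound in the presence of 1 nM R5020 final for 16 hr at 37C; B/G FRET substrate, 2 hr room temperature, fluorescence.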

The nature of experiment [4]: qHTS assay to identify small molecule antagonists of the progesterone receptor (PR) signaling pathway - cell viability counter screen (AID 1346798). Further: series mostly up to about 92 µM; nearly all actives have a fitted effect of over 50% in size. The method, boiled down:
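Measures cytotoxicity in parallel with the PR antagonist reporter read: HEK293T PR-UAS-bla cells get compound and R5020 for 16 hr, and remaining viable cells are quantified by CellTiter-Glo luminescence.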

A short description of experiment [5]: qHTS assay to identify small molecule agonists of the progesterone receptor (PR) signaling pathway - cell viability counter screen (AID 1346799; calls by dose curve; further: nearly all actives have a fitted effect of over 45% in size). The method, boiled down:
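Using the same plates as the PR reporter screen, HEK293T PR-UAS-bla cells received compounds for 16 hr at 37C and were then lysed with CellTiter-Glo; luminescence was read 30 min later at room temperature.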

Experiment [6] is described as follows: qHTS assay to identify small molecule antagonists of the TGF-beta/Smad signaling pathway - cell viability counter screen (AID 1346824). Further: nearly all actives have a fitted effect of over 50% in size. The method, boiled down:
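Cytotoxicity counter-screen run in the same wells as the beta-lactamase Smad reporter read: CellTiter-Glo luminescence after 30 min at room temperature. HEK 293T SBE-bla cells had 5 hr compound exposure at 37 C with TGF-beta1 (0.25 ng/mL stock).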

Experiment [7] can be described thus: qHTS assay to identify small molecule agonists of the TGF-beta/Smad signaling pathway - cell viability counter screen (AID 1346829). Further: top concentration of the series differs between compounds; nearly all actives have a fitted effect of over 45% in size. The method in brief:
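Here the cytotoxicity of library compounds is measured in SBE-bla HEK 293T cells treated for 5 hr, using CellTiter-Glo added to wells already read for the beta-lactamase reporter.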

Experiment [8] is described as follows: qHTS assay to identify small molecule agonists of the TGF-beta/Smad signaling pathway (AID 1346859; active means well fitted activation curve with a large enough effect in the signal ratio in the repeat runs, not every such curve was filed as active; the % refers to the signal ratio; further: series mostly up to about 77 µM). The method, boiled down:
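Beta-lactamase reporter activity downstream of Smad binding elements was measured in stably transfected HEK 293T cells; compounds were incubated for 5 hr, substrate for 2 hr at room temperature.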

For experiment [9], the target named is Thyrotropin-releasing hormone receptor (Homo sapiens) (UniProt P34981). Kind of experiment: qHTS assay to identify small molecule antagonists of the thyrotropin-releasing hormone receptor (TRHR) signaling pathway (AID 1346877; active means well fitted inhibition curve with a large enough effect in the repeat runs, not every such curve was filed as active; further: series mostly up to about 51 µM). The method in brief: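 Human TRHR in HEK293 cells; inhibition of the intracellular calcium rise triggered by 1 nM TRH was followed by fluorescence over 3 min. Compounds were run at 15 concentrations, three replicates each.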

Experiment [10] shares this target. The experiment is described as follows: qHTS assay to identify small molecule agonists of the thyrotropin-releasing hormone receptor (TRHR) signaling pathway (AID 1346891; calls by dose curve;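 further: HEK293 cells expressing TRHR with calcium dye readout; series mostly up to about 58 µM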). The method in brief: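 Overnight-plated (18 h, 37 °C, 5% CO2) TRHR-Hek293 cells; 2 h calcium dye at 37 °C; compound in DMSO; 3-min kinetic fluorescence read.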
A short description of experiment [11]: Human pregnane X receptor (PXR) small molecule agonists, qHTS cell viability counter screen (AID 1346977). Further: nearly all actives have a fitted effect of over 50% in size. Further: potency means the concentration at half of the fitted maximal effect. The method in brief:
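After a 5hr pre-incubation, PXR-Luc HepG2 cells received compounds plus positive control in DMSO and were kept 24hr at 37C. Cell viability was quantified by fluorescence from CellTiter-Fluor added for the final hour.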

Experiment [12] is described as follows: Caspase-3/7 induction in HepG2 cells by small molecules, qHTS assay (AID 1346978). Further: nearly all actives have a fitted effect of over 15% in size. The method in brief:
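Caspase-3/7 induction was measured by Caspase-Glo 3/7 luminescence (30 min, room temperature) after a 17 hr compound exposure of wild-type HepG2 cells seeded at 2,000 per well and pre-incubated 5 hr.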

Experiment [13] is described as follows: Caspase-3/7 induction in CHO-K1 cells by small molecules, qHTS cell viability counter screen (AID 1346979). Further: nearly all actives have a fitted effect of over 35% in size. Further: potency means the concentration at half of the fitted maximal effect. The method in brief: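 Multiplexed with Caspase-Glo 3/7 in CHO-K1 cells, this counter screen added CellTiter-Fluor after 16hr of compound exposure and recorded fluorescence 1hr later.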
A short description of experiment [14]: Caspase-3/7 induction in CHO-K1 cells by small molecules, qHTS assay (AID 1346980). Further: nearly all actives have a fitted effect of over 15% in size. The method, boiled down:
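Luminescent Caspase-Glo 3/7 read (30min, room temperature) quantified apoptosis induction. Cells were wild-type CHO-K1, treated with compound for 17hr at 37 C and 5% CO2.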

Experiment [15] can be described thus: Caspase-3/7 induction in HepG2 cells by small molecules, qHTS cell viability counter screen (AID 1346981). Further: nearly all actives have a fitted effect of over 30% in size. Further: potency means the concentration at half of the fitted maximal effect. The method in brief:
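The parent HepG2 line is plated at 2,000 cells per well and rested 5 hr before compound pinning from DMSO stocks. Following a 16-hr treatment at 37 C, a fluorogenic live-cell substrate (CellTiter-Fluor) reports viability after 1 hr.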

For experiment [16], the target named is Nuclear receptor subfamily 1 group I member 2 (Homo sapiens) (UniProt O75469). The experiment is described as follows: Human pregnane X receptor (PXR) small molecule agonists, qHTS assay (AID 1346982). Further: nearly all actives have a fitted effect of over 35% in size. Further: potency means the concentration at half of the fitted maximal effect. The method in brief:
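After plating in 5% charcoal-stripped FBS and a 5 hr rest, PXR-Luc HepG2 cells received compounds in DMSO. Following 24 hr at 37 C, ONE-Glo was added and light output read.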

Experiment [17] has the same target. The experiment is described as follows: CYP3A4 induction through human pregnane X receptor (PXR) by small molecules, qHTS assay (AID 1346984). Further: nearly all actives have a fitted effect of over 40% in size. The method in brief: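 Human PXR activation is tracked via CYP3A4 promoter-luciferase in DPX-2 (HepG2) cells. Compounds treat cells for 24hr at 37C, and luminescence is read after One-Glo.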
Experiment [18] has the same target. The experiment is described as follows: Human pregnane X receptor (PXR) activation by small molecules, qHTS assay (AID 1346985). Further: nearly all actives have a fitted effect of over 40% in size. The method in brief:
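DPX-2 cells (HepG2 co-transfected with a PXR response element and a CYP3A4-promoter luciferase construct) were seeded at 2,000 per well, rested 5 hr at 37C, then exposed to DMSO-dissolved compounds for 24 hr. Activation was read as luciferase luminescence.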

Experiment [19] concerns the target Cytochrome P450 2D6 (Homo sapiens) (UniProt P10635). The experiment is described as follows: Cytochrome P450 Family 2 Subfamily D Member 6 (CYP2D6) small molecule antagonists: luciferase reporter qHTS assay (AID 1671196). Further: nearly all actives have a fitted effect of over 50% in size. Further: potency means the concentration at half of the fitted maximal effect. The method in brief: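 Quantitative HTS of Tox21 chemicals against CYP2D6 using a luminescent proluciferin substrate. After NADPH addition, 1 h room-temperature reaction; luminescence recorded 20 min post detection reagent.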
Background: In a reporter assay the amount or activity of a reporter protein is the signal.

The structures appear in SMILES notation. A number with no mark means an inactive call. Inconclusive results are not listed. The source made the active and inactive calls. Unless noted, the call rests on the fitted dose curve; in most records, active means well fitted curve in the direction sought with a large enough effect in the repeat runs; inconclusive means weak or mixed curves; inactive means no such curve, though single readings can be large; an effect the other way counts as inactive or inconclusive.

Chain of Progesterone receptor (Homo sapiens) (P06401 whole entry, looked up): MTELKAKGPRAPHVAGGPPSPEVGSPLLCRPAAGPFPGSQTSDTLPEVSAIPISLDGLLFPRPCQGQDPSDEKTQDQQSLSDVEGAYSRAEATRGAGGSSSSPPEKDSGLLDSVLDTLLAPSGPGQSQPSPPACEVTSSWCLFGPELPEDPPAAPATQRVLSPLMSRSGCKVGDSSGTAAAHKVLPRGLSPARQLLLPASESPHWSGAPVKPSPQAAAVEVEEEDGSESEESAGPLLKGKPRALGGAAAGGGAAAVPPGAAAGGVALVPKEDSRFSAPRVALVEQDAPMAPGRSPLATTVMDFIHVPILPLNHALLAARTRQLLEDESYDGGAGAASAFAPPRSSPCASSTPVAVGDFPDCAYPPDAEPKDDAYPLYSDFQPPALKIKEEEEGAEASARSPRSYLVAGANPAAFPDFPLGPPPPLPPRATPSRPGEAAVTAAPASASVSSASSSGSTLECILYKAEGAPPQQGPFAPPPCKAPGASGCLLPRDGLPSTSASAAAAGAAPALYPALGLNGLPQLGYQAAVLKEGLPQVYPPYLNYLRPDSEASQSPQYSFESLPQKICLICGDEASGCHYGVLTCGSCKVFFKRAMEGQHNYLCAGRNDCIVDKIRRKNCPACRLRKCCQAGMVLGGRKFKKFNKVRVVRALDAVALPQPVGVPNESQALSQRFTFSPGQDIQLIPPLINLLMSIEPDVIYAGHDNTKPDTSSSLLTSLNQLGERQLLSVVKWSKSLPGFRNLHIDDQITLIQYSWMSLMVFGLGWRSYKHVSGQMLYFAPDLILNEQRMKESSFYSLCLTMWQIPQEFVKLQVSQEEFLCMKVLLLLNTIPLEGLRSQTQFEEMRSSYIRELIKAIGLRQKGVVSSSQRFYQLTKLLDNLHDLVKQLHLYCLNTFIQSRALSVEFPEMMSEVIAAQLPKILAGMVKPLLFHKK
Chain of Cytochrome P450 2D6 (Homo sapiens) (P10635 whole entry, looked up): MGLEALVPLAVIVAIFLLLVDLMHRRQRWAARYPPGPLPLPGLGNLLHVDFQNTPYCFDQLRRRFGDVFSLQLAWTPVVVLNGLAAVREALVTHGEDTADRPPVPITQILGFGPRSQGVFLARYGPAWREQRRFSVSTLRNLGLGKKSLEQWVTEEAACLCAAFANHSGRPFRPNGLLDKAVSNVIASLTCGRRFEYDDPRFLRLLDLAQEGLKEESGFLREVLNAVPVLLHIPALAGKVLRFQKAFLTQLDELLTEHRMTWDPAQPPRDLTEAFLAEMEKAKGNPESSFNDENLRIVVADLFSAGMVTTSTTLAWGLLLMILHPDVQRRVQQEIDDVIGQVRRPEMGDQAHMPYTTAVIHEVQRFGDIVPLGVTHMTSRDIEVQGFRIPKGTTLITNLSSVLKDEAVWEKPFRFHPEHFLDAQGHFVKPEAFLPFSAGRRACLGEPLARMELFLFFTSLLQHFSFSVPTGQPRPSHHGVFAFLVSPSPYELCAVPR
Chain of Thyrotropin-releasing hormone receptor (Homo sapiens) (P34981 whole entry, looked up): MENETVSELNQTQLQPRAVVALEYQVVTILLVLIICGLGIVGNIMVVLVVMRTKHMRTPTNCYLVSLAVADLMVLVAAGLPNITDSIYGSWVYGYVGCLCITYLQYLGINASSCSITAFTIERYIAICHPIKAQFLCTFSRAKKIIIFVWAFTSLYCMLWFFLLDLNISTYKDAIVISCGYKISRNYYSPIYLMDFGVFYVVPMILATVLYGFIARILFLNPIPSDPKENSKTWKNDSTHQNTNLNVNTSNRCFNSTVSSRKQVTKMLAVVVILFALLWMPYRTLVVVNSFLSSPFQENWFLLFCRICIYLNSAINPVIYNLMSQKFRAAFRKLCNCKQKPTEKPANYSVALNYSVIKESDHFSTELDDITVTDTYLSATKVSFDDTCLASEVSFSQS
Chain of Nuclear receptor subfamily 1 group I member 2 (Homo sapiens) (O75469 whole entry, looked up): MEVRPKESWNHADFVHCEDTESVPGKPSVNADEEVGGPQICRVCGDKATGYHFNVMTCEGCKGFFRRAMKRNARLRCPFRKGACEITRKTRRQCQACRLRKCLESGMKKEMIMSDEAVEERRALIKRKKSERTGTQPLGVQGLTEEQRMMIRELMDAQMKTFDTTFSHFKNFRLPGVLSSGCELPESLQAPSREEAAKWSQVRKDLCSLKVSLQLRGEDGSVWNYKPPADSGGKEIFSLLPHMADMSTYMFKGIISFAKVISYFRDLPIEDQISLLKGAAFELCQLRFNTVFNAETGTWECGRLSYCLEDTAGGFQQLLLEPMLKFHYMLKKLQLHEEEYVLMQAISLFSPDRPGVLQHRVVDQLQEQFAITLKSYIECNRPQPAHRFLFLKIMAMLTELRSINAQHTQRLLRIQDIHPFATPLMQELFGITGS

As for `CCCCCCCCN`, the Potency result in experiment [1], in [2], in [3], in [4], in experiment [5] and in experiment [6] was “inactive” in each case. For the same compound, the Potency result in experiment [7], in experiment [8], in [10], in experiment [11], in [12] and in experiment [13] was “inactive” in each case. The Potency result in experiment [14] and in [15] was “inactive” each time. Besides, the call in [9] was inactive.
With `C=C/C(C)=C/C/C=C(\C)CCC=C(C)C`, the Potency entry in experiment [1], in experiment [2], in experiment [3], in [4], in experiment [5] and in [6] was “inactive” each time. In addition, the Potency result in experiment [7], in experiment [8], in experiment [10], in experiment [11], in experiment [12] and in experiment [14] was “inactive” each time. Also, the Potency result in [15] is “inactive”. In experiment [9], the result was inactive. Also, the Potency in experiment [16] is 27.3 µM (active).
On to `C=C1c2cccc(O)c2C(O)=C2C(=O)[C@]3(O)C(O)=C(C(N)=O)C(=O)[C@@H](N(C)C)[C@@H]3[C@@H](O)[C@H]12`, for which the Potency result in [1], in experiment [2], in [3], in experiment [4], in experiment [5] and in [6] was “inactive” in each case. In addition, the Potency result in experiment [7], in experiment [8], in experiment [10], in [11], in experiment [12] and in experiment [13] was “inactive” each time. Further, the Potency result in [15], in experiment [16], in experiment [17] and in experiment [18] was “inactive” each time. Moreover, in experiment [9], the call was inactive.
For `CC=C(Cl)Cl`, the Potency result in experiment [1], in experiment [2], in experiment [3], in experiment [4], in experiment [5] and in experiment [6] was “inactive” in each case. The Potency entry in [7], in experiment [8], in experiment [10], in experiment [11], in experiment [12] and in experiment [13] was “inactive” each time. Also, the Potency result in experiment [14], in experiment [15] and in [19] was “inactive” each time. Also, in experiment [9], the compound was called inactive.
Regarding `C=C1CCC2CC1C2(C)C` (stereo unspecified), the Potency entry in experiment [1], in experiment [2], in experiment [3], in experiment [4], in [5] and in experiment [6] was “inactive” throughout. Moreover, the Potency result in experiment [7], in experiment [8], in experiment [10], in [11], in [12] and in [13] was “inactive” throughout. For the same compound, the Potency entry in experiment [14], in experiment [16] and in [19] was “inactive” in each case. Also, in experiment [9], the call was inactive.
On to `Nc1ccc(N=Nc2ccccc2)c(N)c1`, for which the Potency in [1] was 26.7 µM (active); in [3], 47.5 µM (active); in experiment [11], 33.6 µM (active); in experiment [13], 59.8 µM (active); in experiment [15] it was 53.3 µM (active); in [16], 1.69 µM (active). In addition, the Potency in experiment [19] was 2.2 µM (active). The Potency result in [2], in [4], in experiment [5], in [6], in [7] and in experiment [8] was “inactive” in each case. The Potency result in experiment [10] and in [12] was “inactive” in each case. In [9], the compound was classed as inactive.
Regarding `CC(C)C(O)(c1ccc(OC(F)(F)F)cc1)c1cncnc1` (stereo unspecified), the Potency result in [1], in experiment [2], in [4], in experiment [5], in experiment [6] and in [7] was “inactive” each time. Further, the Potency result in experiment [8], in [10], in experiment [11], in [12], in experiment [13] and in [14] was “inactive” throughout. For the same compound, in [15], the Potency entry was “inactive”. Besides, the Potency in [3] was 30.5 µM (active). Besides, the compound was called inactive in [9].
As to `CCC1NC(=O)c2cc(S(N)(=O)=O)c(Cl)cc2N1` (stereo unspecified), the Potency result in experiment [1], in [2], in experiment [3], in experiment [4], in experiment [5] and in experiment [6] was “inactive” throughout. For the same compound, the Potency entry in experiment [7], in experiment [8], in experiment [10], in experiment [11], in experiment [12] and in experiment [13] was “inactive” each time. In addition, the Potency entry in experiment [14] and in experiment [15] was “inactive” throughout. The outcome in [9] was inactive.
Regarding `O=[N+]([O-])c1ccc(Nc2ccc(Nc3ccccc3)c(S(=O)(=O)O)c2)c([N+](=O)[O-])c1`, the Potency in experiment [1] is 54.5 µM (active); in experiment [11], 68.6 µM (active); in [13], 54.5 µM (active); in experiment [15] it was 61.1 µM (active). For the same compound, the Potency entry in experiment [2], in experiment [3], in [4], in experiment [5], in experiment [6] and in experiment [7] was “inactive” each time. Moreover, the Potency result in [8], in experiment [10], in experiment [12], in [14] and in experiment [19] was “inactive” each time. Moreover, in experiment [9], the outcome was inactive.
